# Unmarked numbers belong to inactive results. Results filed as inconclusive are left out. Entries that show only a call come without a potency. Calls of active or inactive are those of the source. Unless noted, the call rests on the fitted dose curve; in most records, active means well fitted curve in the direction sought with a large enough effect in the repeat runs; inconclusive means weak or mixed curves; inactive means no such curve, though single readings can be large; an effect the other way counts as inactive or inconclusive.
# Columns and labels:
# [1] = target: Thyrotropin receptor (Homo sapiens) (UniProt P16473); assay: qHTS assay to identify small molecule agonists of the thyroid stimulating hormone receptor (TSHR) signaling pathway (AID 1224843; calls by dose curve; further: nearly all actives have a fitted effect of over 45% in size; further: potency means the concentration at half of the fitted maximal effect)
# Outline: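 HEK293/TSHR, 800 cells/well; cpd 30 min RT; add cAMP-d2 + anti-cAMP-cryptate, 1 h RT; fluorescence read on plate reader. 15-pt titration, n=3.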
# [2] = qHTS assay to identify small molecule agonists of the hypoxia (HIF-1) signaling pathway - cell viability counter screen (AID 1224844; calls by dose curve; further: nearly all actives have a fitted effect of over 50% in size)
# Outline: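 Cytotoxicity measured by CellTiter-Glo ATP luminescence in the wells also read for beta-lactamase signal. Cells were HRE-bla ME-180 (2,000/well, 0.5% dialyzed FBS), exposed to compounds for 17 h at 37C.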
# [3] = qHTS assay to identify small molecule agonists of H2AX (AID 1224845; active means well fitted activation curve with a large enough effect in the signal ratio in the repeat runs, not every such curve was filed as active; the % refers to the signal ratio; further: potency means the concentration at half of the fitted maximal effect)
# Outline: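 Wild-type CHO-K1 cells, plated overnight, exposed 3hr at 37C to 15 concentrations (0.76% DMSO final). Lysed, then HTRF anti-pH2AX (S139) cryptate and anti-H2AX-d2 antibodies, 24 hr room temperature; 665/620 nm emission read.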
# [4] = qHTS assay to identify small molecule agonists of the hypoxia (HIF-1) signaling pathway (AID 1224846; active means well fitted activation curve with a large enough effect in the signal ratio in the repeat runs, not every such curve was filed as active; the % refers to the signal ratio)
# Outline: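 Compounds added to ME-180 cells carrying hypoxia-response-element beta-lactamase reporter (0.5% dialyzed FBS, 5 h preplating), 17 h at 37C; agonist activity detected by CCF4-AM B/G FRET read-out.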
# [5] = qHTS RealTime-Glo MT Cell Viability Assay in HepG2 cells - 24 hour (AID 1224867); further: nearly all actives have a fitted effect of over 50% in size
# Outline: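 Tox21 10K library screened in qHTS format on HepG2 cells carrying RealTime-Glo reagents. Compounds were added after a 5 h preincubation, and the luminescent signal from continuous culture was measured repeatedly during 40 h treatment.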
# [6] = qHTS RealTime-Glo MT Cell Viability Assay in HEK293 cells - 32 hour (AID 1224868); further: nearly all actives have a fitted effect of over 50% in size; further: potency means the concentration at half of the fitted maximal effect; on activity change, negative = cytotoxic: top concentration of the series differs between compounds
# Outline: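 Luminescence generated by NanoLuc from substrate produced by living HEK293 cells served as the viability signal. Each value reflects the reading at its stated time point during continuous 40 h compound exposure at 37 C.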
# [7] = A CellTox Green Cytotoxicity Assay to monitor cytotoxicity in HEK293 cells - 0 hour (AID 1224869); further: nearly all actives have a fitted effect of over 50% in size
# Outline: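 Fluorescence from a DNA-binding dye excluded by viable cells was measured repeatedly in the same HEK293 wells (600 cells/well) during continuous compound exposure at 37 C. Each assay gives one read point: 0, 8, 16, 24, 32 or 40 h.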
# [8] = qHTS assay to identify small molecule antagonists of the estrogen related receptor (ERR) signaling pathway from Tox21 library (AID 1224848); further: nearly all actives have a fitted effect of over 50% in size; further: potency means the concentration at half of the fitted maximal effect
# Outline: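 Compounds dissolved in DMSO are pin-transferred onto ERR reporter cells (2,000 per well) that have settled for 6 h at 37 C. Plates then incubate 18 h at 37 C before ONE-Glo luciferase reagent and a luminescence read 30 min later.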
# [9] = qHTS assay to identify small molecule agonists of the estrogen related receptor (ERR) signaling pathway from Tox21 library (AID 1224849; calls by dose curve; further: nearly all actives have a fitted effect of over 15% in size); conditions: ERR reporter cell line, ONE-Glo luciferase, 18 h; at 92.4 µM (top of the series) unless noted
# Outline: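 Luminescent agonist read-out (One-Glo, 30-minute room-temperature incubation) following 18-hour compound treatment at 37 C of the ERR cell line, which had been plated 6 hours before dosing.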
# [10] = qHTS assay to identify small molecule agonists of H2AX - cell viability counter screen (AID 1224847; calls by dose curve; further: top concentration of the series differs between compounds; nearly all actives have a fitted effect of over 30% in size)
# Outline: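 After overnight plating of 1000 CHO-K1 cells per well, a 15-concentration compound series was applied for 3 hr at 37C. Luminescence from CellTiter-Glo, read following 30 min at room temperature, reflected cell viability.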
# Sequence of Thyrotropin receptor (Homo sapiens) (P16473 whole entry, looked up): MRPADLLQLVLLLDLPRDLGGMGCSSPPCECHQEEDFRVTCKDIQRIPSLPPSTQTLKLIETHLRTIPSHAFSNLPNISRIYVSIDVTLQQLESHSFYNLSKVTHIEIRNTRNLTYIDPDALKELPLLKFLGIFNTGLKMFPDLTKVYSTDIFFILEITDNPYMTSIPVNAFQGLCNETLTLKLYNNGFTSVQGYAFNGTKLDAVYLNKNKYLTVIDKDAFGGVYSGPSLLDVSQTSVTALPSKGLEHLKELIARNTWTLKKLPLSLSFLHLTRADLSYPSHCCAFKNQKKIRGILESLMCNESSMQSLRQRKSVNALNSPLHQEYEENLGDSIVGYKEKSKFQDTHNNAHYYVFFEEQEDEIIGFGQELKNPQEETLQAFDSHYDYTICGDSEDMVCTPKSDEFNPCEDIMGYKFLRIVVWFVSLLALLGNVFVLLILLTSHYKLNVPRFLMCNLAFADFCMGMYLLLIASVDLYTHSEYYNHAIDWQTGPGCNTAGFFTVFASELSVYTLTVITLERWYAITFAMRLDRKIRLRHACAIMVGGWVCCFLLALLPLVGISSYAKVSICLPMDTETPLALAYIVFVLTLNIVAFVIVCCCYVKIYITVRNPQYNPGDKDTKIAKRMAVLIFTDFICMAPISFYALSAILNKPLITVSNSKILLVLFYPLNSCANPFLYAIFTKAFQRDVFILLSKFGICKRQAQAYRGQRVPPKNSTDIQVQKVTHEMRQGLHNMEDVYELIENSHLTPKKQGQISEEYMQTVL
smiles,measurement,setting,value
O=P(c1ccccc1)(c1ccccc1)c1ccccc1,Potency,[1],inactive
same,Potency,[2],inactive
same,Potency,[3],inactive
same,outcome,[4],inactive
same,outcome,[5],inactive
same,Potency,[6],inactive
same,Potency,[7],inactive
N#CCCCC(C#N)CCC#N (stereo unspecified),Potency,[1],inactive
same,Potency,[2],inactive
same,Potency,[3],inactive
same,outcome,[4],inactive
same,Potency,[8],inactive
same,"activity change, positive = activation",[9],0.869%
same,outcome,[5],inactive
same,Potency,[7],inactive
O=[N+]([O-])c1ccc(Cl)cc1Cl,Potency,[1],inactive
same,Potency,[2],inactive
same,Potency,[3],inactive
same,outcome,[4],inactive
same,outcome,[5],inactive
same,Potency,[6],inactive
same,Potency,[7],inactive
CC(CC(C#N)(c1ccccc1)C(C)C)N(C)C (stereo unspecified),Potency,[1],inactive
same,Potency,[2],inactive
same,Potency,[3],inactive
same,Potency,[10],inactive
same,Potency,[8],inactive
same,outcome,[5],inactive
same,Potency,[6],inactive
same,Potency,[7],inactive
c1ccc(CN(Cc2ccccc2)Cc2ccccc2)cc1,Potency,[1],17.2 µM (active)
same,Potency,[2],inactive
same,Potency,[3],inactive
same,outcome,[4],inactive
same,outcome,[5],inactive
same,Potency,[6],inactive
same,Potency,[7],inactive
Oc1ccc(Oc2ccccc2)cc1,Potency,[1],inactive
same,Potency,[2],inactive
same,Potency,[3],38.1 µM (active)
same,outcome,[4],inactive
same,outcome,[5],inactive
same,Potency,[6],16.5 µM (active)
same,Potency,[7],inactive
CCOC(OCC)OCC,Potency,[1],inactive
same,Potency,[2],inactive
same,Potency,[3],inactive
same,outcome,[4],inactive
same,outcome,[5],inactive
same,Potency,[6],inactive
same,Potency,[7],inactive
CCCC(=O)OCCC(C)C,Potency,[1],inactive
same,Potency,[2],inactive
same,Potency,[3],inactive
same,outcome,[4],inactive
same,outcome,[5],inactive
same,Potency,[6],inactive
same,Potency,[7],inactive
CCc1ccc2c(c1)C(=O)c1ccccc1C2=O,Potency,[1],inactive
same,Potency,[2],inactive
same,Potency,[3],inactive
same,outcome,[4],inactive
same,outcome,[5],inactive
same,Potency,[6],inactive
same,Potency,[7],inactive
COC=O,activation,[1],0.0799% [at 8.39 µM]
same,"activity change, negative = cytotoxicity",[2],10.2% [at 6.97 µM]
same,activation (H2AX phosphorylation),[3],-1.42% [at 14 µM]
same,activation,[4],-0.206% [at 7.01 µM]
same,"activity, negative = inhibition",[8],14% [at 8.39 µM]
same,"activity change, positive = activation",[9],6.68% [at 8.39 µM]
same,"activity change, negative = cytotoxicity",[5],4.56% [at 6.97 µM]
same,"activity change, negative = cytotoxic",[6],18.9% [at 6.97 µM]
same,cytotoxicity,[7],-7.29% [at 6.97 µM]
Cc1c(Cl)cccc1Nc1ccccc1C(=O)O,Potency,[1],inactive
same,Potency,[2],inactive
same,Potency,[3],inactive
same,Potency,[10],inactive
same,outcome,[5],inactive
same,Potency,[6],inactive
same,Potency,[7],inactive
C=C[Si](OCC)(OCC)OCC,Potency,[1],inactive
same,Potency,[2],inactive
same,Potency,[3],inactive
same,outcome,[4],inactive
same,outcome,[5],inactive
same,Potency,[6],inactive
same,Potency,[7],inactive
CC(C)(C)c1cc(C=O)cc(C(C)(C)C)c1O,Potency,[1],inactive
same,Potency,[2],inactive
same,Potency,[3],inactive
same,outcome,[4],inactive
same,outcome,[5],inactive
same,Potency,[6],inactive
same,Potency,[7],inactive
CCCCCCCCCCCCN1CCOCC1,Potency,[1],inactive
same,Potency,[2],inactive
same,Potency,[3],inactive
same,Potency,[10],inactive
same,Potency,[8],inactive
same,"activity change, positive = activation",[9],-8.24%
same,outcome,[5],inactive
same,Potency,[6],inactive
same,Potency,[7],inactive
CCCN(C1CCN(C(=O)C2CCNCC2)CC1)[C@@H]1CCc2ccc(OC)cc2C1,Potency,[1],inactive
same,Potency,[2],inactive
same,Potency,[3],inactive
same,Potency,[10],inactive
same,Potency,[8],inactive
same,outcome,[5],inactive
same,Potency,[7],inactive
C/C(=C\C(C)CC(C)CC(C)C)C1CC(=O)OC1=O (stereo unspecified),Potency,[1],inactive
same,Potency,[2],inactive
same,Potency,[3],inactive
same,outcome,[4],inactive
same,outcome,[5],inactive
same,Potency,[6],inactive
same,Potency,[7],inactive
CCc1ccc(C(=O)C(C)CN2CCCCC2)cc1 (stereo unspecified),Potency,[1],inactive
same,Potency,[2],inactive
same,Potency,[3],inactive
same,Potency,[10],inactive
same,outcome,[5],inactive
same,Potency,[6],inactive
same,Potency,[7],inactive
Sc1nc(S)nc(S)n1,Potency,[1],inactive
same,Potency,[2],inactive
same,Potency,[3],inactive
same,outcome,[4],inactive
same,"activity change, positive = activation",[9],-29.2% [at 42.5 µM]
same,outcome,[5],inactive
same,Potency,[6],inactive
same,Potency,[7],inactive
Cc1cc(N)n(-c2ccccc2)n1,Potency,[1],inactive
same,Potency,[2],inactive
same,Potency,[3],inactive
same,Potency,[10],inactive
same,Potency,[8],inactive
same,outcome,[5],inactive
same,Potency,[6],inactive
same,Potency,[7],inactive
Cc1c(N=C=O)cccc1N=C=O,Potency,[1],inactive
same,Potency,[2],inactive
same,Potency,[3],inactive
same,Potency,[10],inactive
same,outcome,[5],inactive
same,Potency,[6],inactive
same,Potency,[7],inactive
CCCc1ccc(OC)cc1,Potency,[1],inactive
same,Potency,[2],inactive
same,Potency,[3],inactive
same,outcome,[4],inactive
same,outcome,[5],inactive
same,Potency,[6],inactive
same,Potency,[7],inactive
C[C@H](N)C(=O)N[C@@H](C)C(=O)NC1[C@H]2CN(c3nc4c(cc3F)c(=O)c(C(=O)O)cn4-c3ccc(F)cc3F)C[C@@H]12 (stereo partly specified),Potency,[1],inactive
same,Potency,[2],inactive
same,Potency,[3],inactive
same,Potency,[10],inactive
same,Potency,[8],inactive
same,outcome,[5],inactive
same,Potency,[6],inactive
same,Potency,[7],inactive
CC(C)C/C=C(\C=O)c1ccccc1,Potency,[1],inactive
same,Potency,[2],inactive
same,Potency,[3],inactive
same,Potency,[10],inactive
same,"activity change, positive = activation",[9],-20.3%
same,outcome,[5],inactive
same,Potency,[6],inactive
same,Potency,[7],inactive
CCCC1CCCC(=O)O1 (stereo unspecified),Potency,[1],inactive
same,Potency,[2],inactive
same,Potency,[3],inactive
same,outcome,[4],inactive
same,outcome,[5],inactive
same,Potency,[6],inactive
same,Potency,[7],inactive
Nc1ncnc2c1ncn2[C@@H]1O[C@H](CO)[C@@H](O)[C@H]1O,Potency,[1],inactive
same,Potency,[2],inactive
same,Potency,[3],31 µM (active)
same,Potency,[10],inactive
same,outcome,[5],inactive
same,Potency,[6],inactive
same,Potency,[7],inactive
CC1=CC(=C(c2ccc(N)cc2)c2ccc(N)cc2)C=CC1=N,activation,[1],3.86% [at 8.39 µM]
same,"activity change, negative = cytotoxicity",[2],-15.8% [at 6.97 µM]
same,activation (H2AX phosphorylation),[3],-3.22% [at 14 µM]
same,activation,[4],0.607% [at 7.01 µM]
same,Potency,[8],2.19 µM (active)
same,"activity change, negative = cytotoxicity",[5],-2.94% [at 6.97 µM]
same,cytotoxicity,[7],-6.03% [at 6.97 µM]
Nc1ccc(C(=O)Oc2ccccc2)c(O)c1,Potency,[1],inactive
same,Potency,[2],inactive
same,Potency,[3],inactive
same,Potency,[10],inactive
same,Potency,[8],inactive
same,outcome,[5],inactive
same,Potency,[6],inactive
same,Potency,[7],inactive
COc1ccc(CN(CCN(C)C)c2ncccn2)cc1,Potency,[1],inactive
same,Potency,[2],inactive
same,Potency,[3],inactive
same,outcome,[4],inactive
same,outcome,[5],inactive
same,Potency,[6],inactive
same,Potency,[7],inactive
CCOc1cc(OCC)c(C(C)=O)cc1OCC,Potency,[1],inactive
same,Potency,[2],inactive
same,Potency,[3],inactive
same,outcome,[4],inactive
same,outcome,[5],inactive
same,Potency,[6],21.5 µM (active)
same,Potency,[7],inactive
COc1ccc(C(=O)Nc2ccccc2)cc1[N+](=O)[O-],Potency,[1],inactive
same,Potency,[2],inactive
same,Potency,[3],inactive
same,outcome,[4],inactive
same,outcome,[5],inactive
same,Potency,[6],24.7 µM (active)
same,Potency,[7],inactive
